Laboratory results from PubChem BioAssay AID1159580 (chemical genetic matrix, 2015).
Out of some 5,500 compounds screened, about 2,000 (36%) were called active. Not shown: some 18% with an inconclusive outcome. No stated cut-off is given here; in the data, active means normalized growth mostly below about 0.91 (no sharp cut-off); inconclusive means no clear call, values can overlap the other calls; inactive means mostly above about 0.92. Some of the results follow.

Assay: chemical genetic growth profiling, strain panel (AID 1159580);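 further: tested at 20 µM; growth read once vehicle control cultures reached saturation at 30 °C; 1 = growth at the plate median or of vehicle wells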
Details: growth OD

Measured: normalized growth

CC(=O)N[C@@H](CCC(=O)O)C(=O)O
inactive: S. cerevisiae deletion strains, locus YJR075W, strain HOC1, stronger effect = lower value 1 | S. cerevisiae deletion strains, locus YKL009W, strain mrt4, stronger effect = lower value 1.06 | S. cerevisiae deletion strains, locus YKL068W, stronger effect = lower value 0.995 | S. cerevisiae deletion strains, locus YKL085W, strain MDH1 (second series), stronger effect = lower value 1.01 | S. cerevisiae deletion strains, locus YKL085W, strain MDH1, stronger effect = lower value 1.01 | S. cerevisiae deletion strains, locus YKL160W, strain elf1, stronger effect = lower value 1.04 | S. cerevisiae deletion strains, locus YKL190W, strain CNB1, stronger effect = lower value 1.01 | S. cerevisiae deletion strains, locus YKR001C, strain vps1, stronger effect = lower value 1.01 | S. cerevisiae deletion strains, locus YKR026C, strain gcn3, stronger effect = lower value 1.01 | S. cerevisiae deletion strains, locus YKR091W, strain srl3, stronger effect = lower value 1.02 | S. cerevisiae deletion strains, locus YLL001W, strain dnm1, stronger effect = lower value 0.996 | S. cerevisiae deletion strains, locus YLL026W, stronger effect = lower value 1.01 | S. cerevisiae deletion strains, locus YLL041C, strain sdh2, stronger effect = lower value 1.03 | S. cerevisiae deletion strains, locus YLR027C, strain aat2, stronger effect = lower value 1.02 | S. cerevisiae deletion strains, locus YLR039C, strain RIC1, stronger effect = lower value 1.02 | S. cerevisiae deletion strains, locus YLR058C, strain SHM2, stronger effect = lower value 0.999 | S. cerevisiae deletion strains, locus YLR102C, strain apc9, stronger effect = lower value 1.01 | S. cerevisiae deletion strains, locus YLR113W, strain HOG1, stronger effect = lower value 0.999 | S. cerevisiae deletion strains, locus YLR221C, strain rsa3, stronger effect = lower value 1 | S. cerevisiae deletion strains, locus YLR258W, strain gsy2, stronger effect = lower value 1.03 | S. cerevisiae deletion strains, locus YLR262C, strain YPT6 (second series), stronger effect = lower value 1.03 | S. cerevisiae deletion strains, locus YLR262C, strain YPT6, stronger effect = lower value 0.998 | S. cerevisiae deletion strains, locus YLR268W, strain sec22, stronger effect = lower value 1.06 | S. cerevisiae deletion strains, locus YLR320W, strain mms22, stronger effect = lower value 1.01 | S. cerevisiae deletion strains, locus YLR330W, strain CHS5, stronger effect = lower value 1.01 | S. cerevisiae deletion strains, locus YLR342W, strain FKS1 (second series), stronger effect = lower value 1.05 | S. cerevisiae deletion strains, locus YLR342W, strain FKS1, stronger effect = lower value 1.01 | S. cerevisiae deletion strains, locus YLR357W, strain rsc2, stronger effect = lower value 0.997 | S. cerevisiae deletion strains, locus YLR370C, strain arc18, stronger effect = lower value 1.02 | S. cerevisiae deletion strains, locus YLR371W, strain rom2, stronger effect = lower value 1 | S. cerevisiae deletion strains, locus YLR384C, strain iki3, stronger effect = lower value 1.01 | S. cerevisiae deletion strains, locus YLR418C, strain cdc73, stronger effect = lower value 1.01 | S. cerevisiae deletion strains, locus YML016C, strain PPZ1, stronger effect = lower value 1 | S. cerevisiae deletion strains, locus YML032C, strain rad52, stronger effect = lower value 1.03 | S. cerevisiae deletion strains, locus YML120C, strain ndi1, stronger effect = lower value 1.01 | S. cerevisiae deletion strains, locus YML124C, strain tub3, stronger effect = lower value 1.01 | S. cerevisiae deletion strains, locus YMR058W, strain fet3, stronger effect = lower value 1.02 | S. cerevisiae deletion strains, locus YMR078C, strain ctf18, stronger effect = lower value 1.01 | S. cerevisiae deletion strains, locus YMR125W, strain sto1, stronger effect = lower value 1.01 | S. cerevisiae deletion strains, locus YMR129W, stronger effect = lower value 1.01 | S. cerevisiae deletion strains, locus YMR205C, strain PFK2, stronger effect = lower value 1.01 | S. cerevisiae deletion strains, locus YMR223W, strain ubp8, stronger effect = lower value 1 | S. cerevisiae deletion strains, locus YMR231W, strain pep5, stronger effect = lower value 1.02 | S. cerevisiae deletion strains, locus YMR263W, strain SAP30, stronger effect = lower value 1.01 | S. cerevisiae deletion strains, locus YMR307W, strain GAS1, stronger effect = lower value 1.04 | S. cerevisiae deletion strains, locus YNL067W, strain RPL9B, stronger effect = lower value 1.01 | S. cerevisiae deletion strains, locus YNL071W, strain lat1, stronger effect = lower value 1.02 | S. cerevisiae deletion strains, locus YNL153C, strain GIM3, stronger effect = lower value 1.01 | S. cerevisiae deletion strains, locus YNL183C, strain NPR1, stronger effect = lower value 0.907 | S. cerevisiae deletion strains, locus YNL209W, strain ssb2, stronger effect = lower value 1.03 | S. cerevisiae deletion strains, locus YNL233W, strain BNI4, stronger effect = lower value 1.01 | S. cerevisiae deletion strains, locus YNL248C, strain rpa49, stronger effect = lower value 1.02 | S. cerevisiae deletion strains, locus YNL250W, strain rad50, stronger effect = lower value 1 | S. cerevisiae deletion strains, locus YNL271C, strain bni1, stronger effect = lower value 1.02 | S. cerevisiae deletion strains, locus YNL298W, strain CLA4, stronger effect = lower value 1.01 | S. cerevisiae deletion strains, locus YNL307C, strain MCK1, stronger effect = lower value 1.02 | S. cerevisiae deletion strains, locus YNL322C, strain KRE1 (second series), stronger effect = lower value 1.01 | S. cerevisiae deletion strains, locus YNR049C, strain mso1, stronger effect = lower value 1.02 | S. cerevisiae deletion strains, locus YNR052C, strain pop2, stronger effect = lower value 1.02 | S. cerevisiae deletion strains, locus YOL006C, strain TOP1, stronger effect = lower value 1.06 | S. cerevisiae deletion strains, locus YOL012C, strain htz1 0.888 | S. cerevisiae deletion strains, locus YOL147C, strain pex11, stronger effect = lower value 1.01 | S. cerevisiae deletion strains, locus YOR001W, strain rrp6, stronger effect = lower value 0.988 | S. cerevisiae deletion strains, locus YOR061W, strain CKA2, stronger effect = lower value 1.01 | S. cerevisiae deletion strains, locus YOR069W, strain VPS5, stronger effect = lower value 1.01 | S. cerevisiae deletion strains, locus YOR070C, strain gyp1, stronger effect = lower value 1.03 | S. cerevisiae deletion strains, locus YOR080W, strain dia2, stronger effect = lower value 1.04 | S. cerevisiae deletion strains, locus YOR083W, strain WHI5, stronger effect = lower value 1.03 | S. cerevisiae deletion strains, locus YOR106W, strain vam3, stronger effect = lower value 1.03 | S. cerevisiae deletion strains, locus YOR136W, strain idh2, stronger effect = lower value 0.993 | S. cerevisiae deletion strains, locus YOR144C, strain elg1, stronger effect = lower value 1.01 | S. cerevisiae deletion strains, locus YOR184W, strain ser1, stronger effect = lower value 1.02 | S. cerevisiae deletion strains, locus YOR231W, strain MKK1, stronger effect = lower value 0.973 | S. cerevisiae deletion strains, locus YOR265W, strain rbl2, stronger effect = lower value 1.01 | S. cerevisiae deletion strains, locus YOR270C, strain vph1, stronger effect = lower value 1.11 | S. cerevisiae deletion strains, locus YOR290C, strain snf2, stronger effect = lower value 1.05 | S. cerevisiae deletion strains, locus YOR316C, strain cot1, stronger effect = lower value 1 | S. cerevisiae deletion strains, locus YPL051W, strain arl3, stronger effect = lower value 1.03 | S. cerevisiae deletion strains, locus YPL055C, strain LGE1, stronger effect = lower value 0.977 | S. cerevisiae deletion strains, locus YPL078C, strain atp4, stronger effect = lower value 1.03 | S. cerevisiae deletion strains, locus YPL106C, strain sse1, stronger effect = lower value 1.02 | S. cerevisiae deletion strains, locus YPL240C, strain hsp82, stronger effect = lower value 1.03 | S. cerevisiae deletion strains, locus YPL256C, strain CLN2, stronger effect = lower value 0.956 | S. cerevisiae deletion strains, locus YPR119W, strain clb2, stronger effect = lower value 1 | S. cerevisiae deletion strains, locus YPR141C, strain kar3, stronger effect = lower value 1.01 | S. cerevisiae deletion strains, locus YPR163C, strain tif3, stronger effect = lower value 1.01 | S. cerevisiae deletion strains, locus YPR167C, strain met16, stronger effect = lower value 1 | S. cerevisiae deletion strains, strain wtn01, stronger effect = lower value 1.02 | S. cerevisiae strains, strain wild type, stronger effect = lower value 1.01
